Experimental data: PubChem BioAssay (EPA / NIEHS)
Activity calls are given as the source filed them. Rule for the calls: active = hit-call score of the fitted dose curve at least 0.9, where 1 is the maximum; inactive = score below 0.9.

Assay: ATG_M_06_CIS: Attagene CIS-FACTORIAL HepG2 Assay for M06 Transcription Factor (Internal Marker) (AID 2282950)
Details: HepG2 Attagene CIS-FACTORIAL M06 internal marker reporter; actives raise or lower the signal
Experimental: ATG_CIS is a cell-based, multiplexed-readout assay that uses HepG2, a human liver cell line, with measurements taken at 24 hours after chemical dosing in a 24-well plate.ATG_M_06_CIS is one of 52 assay component(s) measured or calculated from the ATG_CIS assay. It is designed to make measurements of mRNA induction, a form of inducible reporter, as detected with fluorescence intensity signals by Reverse transcription polymerase chain reaction (RT-PCR) and Capillary electrophoresis technology.Data from the assay component ATG_M_06_CIS was analyzed into 1 assay endpoint. This assay endpoint, ATG_M_06_CIS, was analyzed with bidirectional fitting relative to DMSO as the negative control and baseline of activity. Using a type of inducible reporter, measures of mRNA for gain or loss-of-signal activity can be used to understand the background control at the transcription factor-level as they relate to the gene . Furthermore, this assay endpoint can be referred to as a secondary readout, because this assay has produced multiple assay endpoints where this one serves a background control function. To generalize the intended target to other relatable targets, this assay endpoint is annotated to the background measurement intended target family, where the subfamily is internal marker.
Human liver HepG2 cells are transiently transfected with multiple reporter transcription units (MRTUs) in 6-well plates using FuGene 6 reagent (Roche; 3 ml FuGene/1 mg DNA). The MRTU constructs are regulated by a cis-regulating element (promoter). […] A major difference between the CIS and TRANS system is that in CIS activities of endogenous TFs are measured, whereas the TRANS assay evaluates changes in activities of exogenous, chimeric NR-Gal4 proteins. […] At the end of 24 hour incubation, total RNA was isolated using TriZol reagent (Invitrogen). The isolated RNA is then reverse-transcribed using oligo(dT) primer and Mo-MLV reverse transcriptase (Invitrogen) with DNAse I (Ambion) treatment for 30 min. The one-tenth of the produced cDNA was amplified by PCR using Taq DNA polymerase (Invitrogen) and two reporter sequence-specific primers. The PCR products were fluorescently labeled by primer extension with 6-arboxyfluorescein (6-FAM) 5'-labeled reporter sequence-specific primer (2 min at 95 C, 20 s at 68 C and 10 min at 72 C) and these products were digested with 5U of HpaI (New England Biolabs) for 2h at 37 C. The fragments were purified using Qiaquick PCR columns (Qiagen), analyzed on an ABI 3130xL genetic analyzer (Applied Biosystems) with peak positions identified by using a set of X-rhodamine (ROX)-labeled MapMarker1000 molecular weight standards (BioVentures). The raw capillary electrophoresis data was processed using Attagraph software (Attagene).

outcome, inactive:
Nc1nc2ccccc2[nH]1
C=CC=CC=CCCCCC
CC(=O)OCC(=O)[C@@]12N=C(C)O[C@@H]1C[C@H]1[C@@H]3CCC4=CC(=O)C=C[C@]4(C)[C@H]3[C@@H](O)C[C@@]12C
CCCNC(=O)NS(=O)(=O)c1ccc(Cl)cc1
c1cc(N(CC2CO2)CC2CO2)ccc1OCC1CO1 (stereo not given)
C[C@]12C=CC(=O)C=C1CC[C@@H]1[C@@H]2[C@@H](O)C[C@@]2(C)[C@H]1CC[C@]2(O)C(=O)CO
CCCCCCOc1cc(C)c(O)c(C)c1C
CCCCC(CC)COC(=O)c1ccccc1 (stereo not given)
OCCCS
CCCc1ccc(OC)cc1
CCCCCCCCO[C@@H]1O[C@H](CO)[C@@H](O)[C@H](O)[C@H]1O
Cc1ccccc1C
CC=CCO
C=CC(=O)OCC(Br)CBr (stereo not given)
CC1(C)O[C@@H]2C[C@H]3[C@@H]4C[C@H](F)C5=CC(=O)C=C[C@]5(C)[C@@]4(F)[C@@H](O)C[C@]3(C)[C@]2(C(=O)CO)O1
CC/C=C\C/C=C\C/C=C\CCCCCCCC(=O)O
CCC(Cc1ccccc1)(C(=O)c1ccc(N2CCOCC2)cc1)N(C)C (stereo not given)
C=CC(=O)OCCC(=O)O
CCCCNc1ccc(NCCCC)c2c1C(=O)c1ccccc1C2=O
O=C(O)CCCCCCCCCC(=O)O
Cc1cc(C)c(C(=O)O)c(C)c1
Cc1ccc(C(C)(C)C)cc1
CC1=Nc2ccc3ccccc3c2C1(C)C
CCCCCCCC[N+](C)(CCCCCCCC)CCCCCCCC
c1ccc2c(c1)ccc1cc3c(ccc4ccccc43)cc12
C=CC(C)(CCC=C(C)C)OC(=O)C(C)C (stereo not given)
CC(C)c1ccc2c(C(C)C)cc(C(C)C)c(S(=O)(=O)O)c2c1
CC(=O)OC(C)C
CC(C)(C)C(=O)CCc1ccc(Cl)cc1
N#[N+]c1ccc2c(S(=O)(=O)[O-])cccc2c1O
CC(=O)[C@@]1(O)CC[C@H]2[C@@H]3C[C@H](C)C4=CC(=O)C=C[C@]4(C)[C@@]3(F)[C@@H](O)C[C@@]21C
O=S(=O)(O)c1cc(S(=O)(=O)O)c2ccc3c(S(=O)(=O)O)cc(S(=O)(=O)O)c4ccc1c2c43
O=c1c2ccccc2nnn1CCl
CC[C@H]1OC(=O)[C@H](C)[C@@H](O[C@H]2C[C@@](C)(OC)[C@@H](O)[C@H](C)O2)[C@H](C)[C@@H](O[C@@H]2O[C@H](C)C[C@H](N(C)C)[C@H]2O)[C@](C)(O)C[C@@H](C)C(=NOCOCCOC)[C@H](C)[C@@H](O)[C@]1(C)O
O=C1OC(=O)c2cc(Oc3ccc4c(c3)C(=O)OC4=O)ccc21
O=C(c1ccccc1)c1ccc(O)c(O)c1O
CCCCCCCCCCCCCCCCCC#N
CC1(C)[C@H]2CC[C@]1(C)C(=O)C2
COc1ccc([C@@H]2CC(=O)c3c(O)cc(O[C@@H]4O[C@H](CO[C@@H]5O[C@@H](C)[C@H](O)[C@@H](O)[C@H]5O)[C@@H](O)[C@H](O)[C@H]4O)cc3O2)cc1OC
C[Si](C)(C)O[Si](O)(O)O
